In PubChem BioAssay (NCI):
Compounds without any hit were thinned out: in the full panel of roughly 83,000, 20% have a hit.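 Cells were grown in 96-well plates and exposed to the test compound at a single concentration for 48 hours; results are reported as percent growth, with values below 10 considered active.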 Values without a mark were called inactive. Activity calls are given as the source filed them.

test system: PC-3 prostate; assay: NCI-60 one-dose screen, 48 h (100 = growth as untreated, 0 = no growth, -100 = all killed); settings: 10 µM unless noted

| SMILES | growth [%] |
| --- | --- |
| COc1ccc(/C=N/Nc2c3ccccc3nc3ccccc23)cc1 | 83.1 |
| CC1(C)CC[C@]23CC[C@]4(C)[C@H](CC[C@@H]5[C@@]6(C)C/C(=C/O)C(=O)C(C)(C)[C@@H]6CC[C@]54C)[C@H]2[C@H]1OC3 | 86.1 |
| CS(=O)(=O)Nc1cc(-c2ccc3ncnc(Nc4ccc5c(cnn5Cc5ccccc5F)c4)c3c2)cnc1Cl | 37.5 |
| Cc1nc2sc(C(=O)Nc3cccc4ccccc34)c(N)c2cc1C(=O)c1ccccc1 | 21.3 |

test system: SK-MEL-5 melanoma; assay: as above; settings: 10 µM unless noted

| SMILES | growth |
| --- | --- |
| COc1cc(-c2ccc[nH]2)[nH]c1/C=C1\N=C(C)C(CC(=O)OCC(C)(C)C)=C1C | -95.7% (active) |
| N#Cc1c(-c2ccc(Br)cc2)nc2c(N=Nc3ccc(S(N)(=O)=O)cc3)c(N)nn2c1N | 45.8% |
| O=[N+]([O-])c1ccccc1Nc1ccc2ccccc2c1 | 98.6% |
| c1ccc(Nc2nc3c(s2)CCc2c[nH]cc2-3)nc1 | 83.5% |
| COc1ccc2cc(C(=O)N3CCC([C@@H](C)C(=O)NCc4ccc5c(c4)OCO5)CC3)[nH]c2c1 | 63.6% [50 µM] |
| Nc1cc(C(=O)O)cc(-n2c(O)c(C=C3N=c4ccccc4=N3)sc2=S)c1 | 97.9% |
| CC1(C)N=C(N)N=C(N)N1c1cc(Cl)ccc1Cl | 98.1% |
| CC/C(=C(\c1ccc(Cl)cc1)c1ccc(OCCN2CCCCC2)cc1)c1ccc(O)cc1 | 2.53% (active) |
| O=C1O[C@@H](c2ccccc2Cl)[C@@H]2c3cc4c(cc3CCN12)OCO4 | 96.6% |
| C=CCn1cc(-c2nc3ccccc3s2)c2cc(-c3ccc4c5c(cccc35)C(=O)N(CCO)C4=O)ccc21 | 96.1% |
| CCOC(=O)C#Cc1c(C(=O)OCC)nnn1[C@@H]1O[C@H](COC)[C@@H](OC)[C@H]1OC | 98.3% |
| O=C(/C=C/c1ccccc1Cl)c1cccc(OCCCCOc2cccc(C(=O)/C=C/c3ccccc3Cl)c2)c1 | 99.5% |
| Nc1nc2ccccc2c2c(=O)c3cc(Cl)ccc3sc12 | 96.5% |
| C=CC(=O)Nc1cccc(Oc2nccc(Nc3nnc(-c4ccc(Br)cc4)s3)n2)c1 | 94.7% |
| CC/C(=C(/c1ccc(O)cc1)c1ccc(OCCN2CCCCC2)cc1)c1ccc(OC)cc1 | 88.6% |
| CNC(=O)c1cc(Oc2ccc3c(c2)sc2nc(-c4ccc(NC(=O)[C@@H](NC(=O)OC)C(C)C)cc4)cn23)ccn1 | 5.33% (active) |
| Cn1c(=O)[nH]c(=O)c2nc3c(nc21)-c1ccccc1C3=O | 98.5% |
| COC1C(O)CC(OC2CC(OC3CC(O[C@@H]4C(=O)c5c(cc6cc(OC7CC(OC8CC(O)C(O)C(C)O8)C(O)C(C)O7)c(C)c(O)c6c5O)CC4[C@H](OC)C(=O)O)OC(C)C3O)OC(C)C2O)OC1C (some centres undefined) | -45.9% (active) |
| N#CC1=C(N)Oc2c(sc3c(F)cccc23)C1c1ccc([N+](=O)[O-])cc1 (centres undefined) | -95.9% (active) |
| COc1ccc(/C=C(/C(=O)N2CCNCC2)c2cc(OC)c(OC)c(OC)c2)cc1O | 40% |

| SMILES | growth |
| --- | --- |
| Cc1ccc(NC(=O)c2cc3ccccc3cc2O)c(C)c1 | 49.4% |
| N#Cc1c(-c2ccccc2)nc2c(c(-c3ccccc3)nn2-c2ccccc2)c1-c1ccc(N2CCCCC2)cc1 | 99.2% |
| O=C(Nc1ccccc1O)c1ccc(CNc2ccnc(C(F)(F)F)c2)cc1 | 38.1% |
| COc1cc(/C=C2\C(=O)N(CCCOc3cc(O)c4c(=O)cc(-c5ccccc5)oc4c3)c3ccccc32)cc(OC)c1O | 71.9% |
| CN1C(=O)N2CN3CCCN(C3)CN3C(=S)NC1C23 (centres undefined) | 100% |
| O=c1oc2ccccc2cc1-c1nn(-c2ccccc2)cc1-c1nn[nH]n1 | 102% |
| COc1cc(OC)c2c(=O)c3c(CC=C(C)C)cc(OC)c(O)c3oc2c1 | 76.4% |
| COC(=O)c1c2c(c[n+]([O-])c1C)C(=O)C=C(NCc1ccccc1)C2=O | -100% (active) |
| N#C/C(=C\c1ccc(-c2cccc(Cl)c2)o1)C(=O)Nc1ncc(Cc2ccc(Cl)cc2)s1 | 89.9% |
| O=C(/C=C/c1ccccc1)c1ccc(-n2cc(CN3CCN(c4cc5c(cc4F)c(=O)c(C(=O)O)cn5C4CC4)CC3)nn2)cc1 | 77.6% |
| N#Cc1ccc(/C=C/c2cn(-c3ccccc3)nc2-c2cccc([N+](=O)[O-])c2)cc1 | 72.7% |
| c1ccc(Cn2cc3c(c2-c2ccccc2)CCc2cnoc2-3)cc1 | 78.8% |
| NCCCNc1nc2ccccc2c2c(=O)c3cc(Cl)ccc3sc12 | 46.9% |
| Cc1cc(C)c2c(c1)N(C)c1ncnc(-n3c(C)nc4cc(C)ccc43)c1CC2C (centres undefined) | 13.6% |
| CSc1ccc2c3c(n(CCCn4ccnc4)c(=O)c2c1)-c1ccccc1C3=O | 19.5% |
| COc1ccc(C(=O)/C=C/c2ccccc2)cc1S(N)(=O)=O | 88.2% |
| COc1ccc(/C=N/Nc2c3ccccc3nc3ccccc23)cc1 | 90.4% |
| CC1(C)CC[C@]23CC[C@]4(C)[C@H](CC[C@@H]5[C@@]6(C)C/C(=C/O)C(=O)C(C)(C)[C@@H]6CC[C@]54C)[C@H]2[C@H]1OC3 | 101% |
| CS(=O)(=O)Nc1cc(-c2ccc3ncnc(Nc4ccc5c(cnn5Cc5ccccc5F)c4)c3c2)cnc1Cl | 26.3% |
| Cc1nc2sc(C(=O)Nc3cccc4ccccc34)c(N)c2cc1C(=O)c1ccccc1 | 25% |
